The target of the test is DAX1 (UniProt P51843). Description: DAX1 inhibitors in Gal4 CAT reporter cells – cell-based, CAT activity, absorbance, powder samples, DAX1 inhibitor project, dose response (AID 624301). Particulars: HEK293 Gal4-DAX1 CAT reporter, ELISA absorbance; CAT reporter with DAX1, at 100 µM (top of the series). In general terms: ELISA stands for enzyme-linked immunosorbent assay.

Calls of active or inactive are those of the source.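 How the source made its calls: active means relative activity ratio in the reporter plus Dax-1 wells above 5 or under 0.1 at any tested dose; inactive means ratio stays between 0.1 and 5 at every dose.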

Chain of DAX1 (P51843 whole entry, looked up, the tested form may be a part): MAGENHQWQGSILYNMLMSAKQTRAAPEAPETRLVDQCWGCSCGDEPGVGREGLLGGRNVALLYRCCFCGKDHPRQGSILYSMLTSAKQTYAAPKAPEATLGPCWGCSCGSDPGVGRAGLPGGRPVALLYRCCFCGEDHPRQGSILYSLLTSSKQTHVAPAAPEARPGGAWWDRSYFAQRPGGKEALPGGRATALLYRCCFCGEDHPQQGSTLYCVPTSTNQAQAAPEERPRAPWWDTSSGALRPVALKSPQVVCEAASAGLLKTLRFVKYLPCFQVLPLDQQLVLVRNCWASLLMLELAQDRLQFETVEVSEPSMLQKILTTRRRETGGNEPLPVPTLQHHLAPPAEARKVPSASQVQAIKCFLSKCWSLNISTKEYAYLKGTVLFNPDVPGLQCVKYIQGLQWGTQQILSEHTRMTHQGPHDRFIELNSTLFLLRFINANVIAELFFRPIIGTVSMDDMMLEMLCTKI

On to `Cn1c(=O)n(C)c2cc(C(=O)Nc3ccc4c(c3)OCO4)ccc21`, for which the call was inactive. To `Cn1c(=O)n(C)c2cc(C(=O)Nc3ccc4c(c3)OCCO4)ccc21` belongs “inactive”.

The record behind these values is PubChem BioAssay AID624301 (The Scripps Research Institute Molecular Screening Center, 2012).
